Data: PubChem BioAssay AID1745847 (National Center for Advancing Translational Sciences (NCATS), 2022)
Hit rate of the full screen: of about 2,100 compounds, about 670 (32%) were called active. Roughly 50% stayed inconclusive and do not appear here. The list shows a part of the results. Unmarked numbers belong to inactive results. Calls come from the whole dose curve; as a rule, active = well fitted inhibition curve with a large enough effect; inconclusive = small, poorly fitted or top-dose-only effect; inactive = no such curve, though single readings can be large or run the other way.

Test: CMV-Luciferase Counterscreen for Inhibitors of ATXN expression; note: nearly all actives have a fitted effect of over 55% in size
Conditions: HEK-293 CMV-luciferase reporter, luminescence, 24 h; series mostly up to 57.5 µM; activity change, negative = inhibition: at the top concentration
Text: PI: Daniel Scoles Ph.D. University of Utah School of Medicine, Salt Lake City, Utah MLPCN Grant: NS073009 Spinocerebellar ataxia type 2 (SCA2) is a multisystem neurodegenerative disease caused by a dominantly acting mutation leading to expansion of a polyQ domain in the ataxin-2 protein (ATXN2). SCA2 patients develop progressive ataxia and later lose function in other neuronal systems. Prominent parkinsonian signs develop in some patients. Like many neurodegenerative disorders, no symptomatic or disease-modifying treatments are known. The primary objective of the proposed research is to identify compounds inhibiting ATXN2 expression and to test them for efficacy in SCA2 mouse models. We have developed a cell-based assay paired with an in vivo mouse model using identical luciferase expression constructs. This approach takes advantage of an ATXN2-luciferase transgene, with the luciferase gene flanked by the upstream and downstream portions of the ATXN2 gene. Here we describe a 5-7 dose quantitative high thoroughput screen (qHTS) for compounds lowering ATXN2 expression. We screened the NIH Molecular Libraries Small Molecule Repository (MLSMR) and NCGC's mechanistically annotated (MIPE) and drug repurposing (NPC) collections of compounds for lowering expression of an ATXN2-luciferase reporter in HEK-293 cells. The assay is a multiplexed cell viability assay to ensure target reduction in the absence of cytotoxicity. Secondary qHTS assays included a CMV-luciferase reporter expressed in HEK-293 cells as well as a biochemical assay using recombinant luciferase to detect inhibitors of the reporter enzyme. Compounds that inhibit ATXN2 expression but is not cytotoxic were selected for confirmatory and secondary screens.
PROTOCOL TABLE (as described by Inglese J, Shamu CE and Guy RK. 2007) SEQUENCE No. (e.g., 1, 2, 3, etc.); PARAMETER (e.g., Cells, Incubation, Reagent, etc.); VALUE; DESCRIPTION. 1; Cells; 4 uL; white, solid bottom, 1536-well Greiner assay plate. 2; Incubation; 2 hr; 37 degree C in 5% humidified CO2. 3; Compounds; 23 nL; Kalypsis pintool (Wako USA) equipped with a 1536-well pin head. 4; Incubation; 24 hr; 37 degree C in 5% humidfified CO2. 5; Reagent; 1 uL; Gly-Phe-7-Amino-4-trifluoromethylcoumarin. 6; Incubation; 30 min; 37 degree C in 5% humidfified CO2. 7; Detection; Fluorescence; Viewlux plate reader (PerkinElmer). 8; Reagent; 3 uL; SteadyGlo luciferase solution (Promega). 9; Incubation; 5 min; room temperature. 10; Detection; Luminescence; ViewLux plate reader (PerkinElmer). NOTES (numbers refer to Sequence numbers above) 1. HEK-293 cells expressing CMV-luciferase reporter (designated as SC cells) were suspended in phenol-red free DMEM and dispensed in assay plates using a Multidrop Combi dispenser (Thermo Fisher Scientific). 2. Assay plates were incubated. Evaporation was prevented by covering assay plates with metal lids containing holes to allow gas diffusion. 3. Compounds were added in a dose response manner with the final concentrations of 57, 11.4, 2.28, 0.46, 0.091, 0.018, 0.0037 uM. Vehicle-only plates, with DMSO being pin-transferred to columns 5-48, were inserted uniformly at the beginning and the end of each library to monitor and record any shifts in assay performance. 5. 125 uM Gly-Phe-7-Amino-4-trifluoromethylcoumarin (MP Biomedicals) working concentration was used at a final concentration of 25 uM. 7. To assess cell viability; the assay plates were read using the ViewLux high-throughput CCD imager (PerkinElmer), wherein single end-point fluorescence measurement was acquired (excitation 405/10; emission 540/25 nm). 8. Detection reagent SteadyGlo Luciferase (Promega) was added to the assay plate. 10. Luminescence is then measured on the ViewLux imager equipped with a clear emission filter using a 2 sec exposure. […]
% is set by controls: 0 for no effect and ±100 for the full control effect; potency is the fitted concentration of half-maximal effect.

SMILES | activity change, negative = inhibition | Potency
Cc1ccc(Sc2nnc(Cc3ccccc3)c3ccccc23)cc1 | -3.53% | –
COC(=O)c1ccc(Oc2nc(NC(C)C)nc(N(C)C)n2)cc1 | -22.6% [at 11.4 µM] | –
Oc1c(C(c2ccccn2)N2CCCCC2)cc(Cl)c2cccnc12 (centres undefined) | -10.9% | –
NC(=O)Cn1c(=O)n(CCc2ccccc2)c(=O)c2c3c(sc21)CCCC3 | 10.9% | –
CC1(C)Cc2ccccc2C2=NNC(=O)C2=N1 | – | 25.1 µM (active)
Cc1nc(N2CCN(c3ccccn3)CC2)c2c(C)c(C(=O)N3CCN(c4ccc(F)cc4)CC3)sc2n1 | – | 14.1 µM (active)
COc1ccc(-c2cc(NC=O)c3ncc(-c4cccc(C(=O)NCCN(C)C)c4)n3c2)cc1 | -9.37% | –
COc1cccc(CC2(CO)CCCN(Cc3[nH]c4ccc(C)cc4c3C)C2)c1 (centres undefined) | -14.8% | –
CC1=CC(C)(C)Nc2ccc(OC(=O)CN3C(=O)c4cccc5cccc(c45)C3=O)cc21 | – | 15.8 µM (active)
Cc1c(Cl)c([N+](=O)[O-])nn1Cc1ccc(C(=O)N/N=C\c2cc(Cl)ccc2O)o1 | – | 0.631 µM (active)
O=C(Nc1ccc2c(c1)CCC2)C1CCN(c2c3c(nc4ncnn24)CCC3)CC1 | – | 7.08 µM (active)
CN1C/C(=C/c2cccnc2)C(=O)/C(=C/c2cccnc2)C1 | -8.05% [at 11.4 µM] | –
COC(/C(=N/O)c1ccc(Cl)cc1)c1ccccc1 (centres undefined) | -21.2% | –
CCOc1cc([C@@H]2C[C@H]3CN(c4ccccc4)C(=O)[C@]34CCCN24)ccc1OC | 4.3% | –
COc1ccccc1-c1cc2nc(-c3ccccc3)cc(N3CCN(C(=O)c4ccoc4)CC3)n2n1 | – | 7.94 µM (active)
CCCC(=O)Nc1c(C(=O)OCC)[nH]c2ccccc12 | -4.94% [at 11.4 µM] | –
CCCC(=O)NC(c1ccc(C(C)C)cc1)c1ccc2cccnc2c1O (centres undefined) | – | 0.355 µM (active)
Cc1sc2cc3c(c(C(=O)c4ccccc4)[n+]2c1C)-c1cccc2cccc-3c12 | – | 3.16 µM (active)
CC(=O)NC(c1ccco1)c1ccc2cccnc2c1O (centres undefined) | – | 1.58 µM (active)
O=C1N/C(=N/N=C/c2ccccc2O)SC1Cc1ccc(F)cc1 (centres undefined) | – | 12.6 µM (active)
NCCCCCc1nnc(SCc2ccccc2Cl)o1 | -36.5% [at 11.4 µM] | –
C(=N\Nc1ccc2nncn2n1)/c1ccccn1 | – | 17.8 µM (active)

SMILES | activity change, negative = inhibition | Potency
CC(=O)NC(c1cc(Cl)c2cccnc2c1O)C(C)C (centres undefined) | – | 0.794 µM (active)
Cc1cc(N2CCN(Cc3nc(-c4ccc(Cl)cc4)oc3C)CC2)cc(C)n1 | – | 25.1 µM (active)
Cc1cccc(OCC(=O)NCC(=O)N/N=C/c2cc(Br)cc(Br)c2O)c1 | – | 5.01 µM (active)
O=C(CCN1C(=O)C2CC=CCC2C1=O)Nc1nc(-c2ccc(F)c(F)c2)cs1 (centres undefined) | -0.282% | –
Cc1cc(C)c2nc(NNC(=O)c3ccc(S(=O)(=O)N4CCc5ccccc5C4)cc3)sc2c1 | – | 3.16 µM (active)
CCn1c2ccccc2c2cc(C3C(C#N)=C(N)Oc4n[nH]c(COC)c43)ccc21 (centres undefined) | – | 2.82 µM (active)
CN(C)S(=O)(=O)c1cccc(N2C(=O)CC3(CCCCC3)CC2=O)c1 | -19.6% [at 11.4 µM] | –
COc1cc(OC)cc(-c2cc3nc(C)c(CCC(=O)O)c(C)n3n2)c1 | – | 1 µM (active)
O=C(Nc1ccc(Br)cc1)c1cccc(OC(=S)N2CCOCC2)c1 | – | 2 µM (active)
COCCCn1c(N)c(-c2nc3ccccc3n2C)c2nc3ccccc3nc21 | – | 17.8 µM (active)
Nc1nc(N)c2cc(Sc3ccc4ccccc4c3)ccc2n1 | – | 10 µM (active)
Cc1nc2ccc(NC(=O)c3ccc(S(=O)(=O)N(C)c4ccccc4)cc3)cc2s1 | – | 3.98 µM (active)
O=C(c1ccc(CS(=O)Cc2ccccc2Cl)o1)N1CCN(c2cccc(Cl)c2)CC1 (centres undefined) | – | 20 µM (active)
Cc1ccc(S(=O)(=O)/C(=C/Cl)NC(=O)c2ccccc2)cc1 | – | 11.2 µM (active)
Cc1cc(C)c(O)c(CN(C)Cc2cc(Cl)cc(Cl)c2O)c1 | – | 10 µM (active)
O=C(Nc1nccs1)c1cccc(N2C(=O)c3cccc4c([N+](=O)[O-])ccc(c34)C2=O)c1 | -20% | –
O=C(CN1C(=O)c2ccccc2S1(=O)=O)Nc1ncc(Cl)cc1Cl | – | 3.16 µM (active)
O=C1Nc2c(Br)cc(Br)c3cccc1c23 | -4.4% | –
COc1ccccc1N1CCN(c2ccnc3cc(Cl)ccc23)CC1 | – | 10 µM (active)
COc1ccc(-c2csc(NC(=O)C3CCN(c4ncnc5sc(C)c(C)c45)CC3)n2)cc1OC | – | 3.55 µM (active)
OCCN1CCN(C(=S)c2ccc(-c3ccccc3)cc2)CC1 | – | 2.51 µM (active)
O=C(CSCC(=O)Nc1ccccc1)N/N=C/c1c(O)ccc2ccccc12 | – | 0.501 µM (active)
